Assay results from PubChem BioAssay (NCATS).
Inconclusive results are not listed. Unmarked numbers belong to inactive results. Active and inactive are the calls of the source. The call rests on the fitted dose curve; in most records, active means well fitted inhibition curve with a large enough effect; inconclusive means small, poorly fitted or top-dose-only effect; inactive means no such curve, though single readings can be large or run the other way.

molecular target: Muscarinic acetylcholine receptor M1 (Rattus norvegicus) (UniProt P08482); experiment: qHTS Assay for Antagonists of Acetylcholine Muscarinic M1 Receptor: Measurement of IP-One Response (AID 944); conditions: CHO-M1 cells, IP-One HTRF, antagonist mode; series mostly up to 46.1 µM; activity change, negative = inhibition: at the top concentration; further: nearly all actives have a fitted effect of over 75% in size
Excerpt: NIH Molecular Libraries Screening Centers Network [MLSCN]
NIH Chemical Genomics Center [NCGC]
Acetylcholine muscarinic M1 receptor is a G-protein coupled receptor (GPCR) coupling to the Gq G protein. It is mainly expressed in brain and functionally related to the learning and memory processes. The agonists of this receptor have the potential for the treatment of Alzheimer's disease and cognitive impairments associated with Schizophrenia.
Upon an activation of the M1 receptor, phosholipase C (PLC) is activated to produce inositol 1,4,5-trisphosphate (IP3) and diacyl glycerol (DAG). The IP3 is very rapidly hydrolyzed to IP2, IP1 and then inositol by a series of enzymes and Ca2+ is quickly pumped back into ER by the calcium pump on the ER membrane, which effectively switches off the IP3 and Ca2+ signaling. For compound screen, the changes in intracellular free Ca2+ concentration can be measured by the fluorescence calcium dye such as Fura-2, Fluo-3 and Fluo-4 with a fluorescence kinetic plate reader. IP1 or total IPs including IP1, IP2 and IP3 are usually measured as an alternative method for assessing the function of Gq-coupled GPCRs. We have applied a time-resolved fluorescence based (TR-FRET) IP1 assay in which an IP1 specific antibody is used to detect the labeled IP1 tracer. When the cell lysate contains the elevated IP1, the TR-FRET between the labeled antibody and IP1 tracer is disrupted resulting in a reduction in the total signal. Since the TR-FRET is used, a homogenous assay with out cell wash and medium change is possible which also can be miniaturized into the high density format for HTS.
We have obtained a M1-CHO cell line transfected with rat acetylcholine M1 receptor and optimized this IP-One assay with this cell line for compound screening as a counter-screen assay for other Gq-coupled GPCRs.
NCGC Assay Protocol Summary:
The CHO-M1 (CHO-M1) cell line transfected with the rat acetylcholine muscarinic M1 receptor was obtained from American Type Culture Collection (ATCC). The cells were maintained in call culture flasks with F12 Kaighn's media (Invitrogen) supplemented with 10 % FBS, 100 units/ml penicillin, 100 ug/ml streptomycin and 250 ug/ml geneticin (Invitrogen) at 37C, 5 % CO2 in a humidified atmosphere. At 90-95 % confluence, the cells were then detached in 15 ml 0.25 % trypsin by 3 minutes incubation at 37C and centrifuged at 1000 RPM to remove the trypsin solution. The resulting cell pellet was resuspended in the cell freezing media containing 10 % DMSO (Invitrogen) at a density of 4 x 10^7 cells/ml. The aliquots of cells at 0.5 - 1 ml per vial were frozen down slowly at 1 degree C/min using a Cryo 1 degree C freezing container in the presence of isopropanol (Nalgene Nunc, Rochster, NY) overnight in a -80C freezer. The frozen cells were then transferred to liquid nitrogen for the storage up to one year.
The resuspended frozen cells were plated at 3 ul/well with 2000 cells in the black, tissue culture treated, clear bottom 1536-well plates. The cells were cultured at 37C, 5 % CO2 for overnight to allow the cells recovering from the frozen state. 20 nl/well of compound in DMSO solution was added to the assay plate and incubated for 10 min. Carbachol was prepared in stimulation buffer (10mM Hepes, 1mM CaCl2, 0.5 mM MgCl2, 4.2 mM KCl, 146 mM NaCl, 5.5 mM glucose 50mM LiCl 50mM pH7.4) which was added to the assay plate at 1 ul/well. After an incubation with carbachol at 37C, 5 % CO2 for 30 min, all the wells in the assay plate were added with 1 ul/well of d2 conjugated IP1 (d2-IP1) and 1 ul/well of Eu+ cryptate conjugated anti-IP1 antibody (Eu+-Ab), both from the IP-One kit (Cisbio USA., Inc.). After 10 min incubation at the room temperature, the assay plates were measured in the HTRF detection mode in ViewLux plate reader (Ex=337 nm. Em(1)=620 and Em(2)=665 nm)
1536-well assay protocol:
(1) 4 ul/well containing 2000 M1-CHO cells in 1536 tissue culture treated white plate
(3) Add 23 nl compound diluted in DMSO
[…]
Potency means the concentration at half of the fitted maximal effect.

Chain of Muscarinic acetylcholine receptor M1 (Rattus norvegicus) (P08482 whole entry, looked up): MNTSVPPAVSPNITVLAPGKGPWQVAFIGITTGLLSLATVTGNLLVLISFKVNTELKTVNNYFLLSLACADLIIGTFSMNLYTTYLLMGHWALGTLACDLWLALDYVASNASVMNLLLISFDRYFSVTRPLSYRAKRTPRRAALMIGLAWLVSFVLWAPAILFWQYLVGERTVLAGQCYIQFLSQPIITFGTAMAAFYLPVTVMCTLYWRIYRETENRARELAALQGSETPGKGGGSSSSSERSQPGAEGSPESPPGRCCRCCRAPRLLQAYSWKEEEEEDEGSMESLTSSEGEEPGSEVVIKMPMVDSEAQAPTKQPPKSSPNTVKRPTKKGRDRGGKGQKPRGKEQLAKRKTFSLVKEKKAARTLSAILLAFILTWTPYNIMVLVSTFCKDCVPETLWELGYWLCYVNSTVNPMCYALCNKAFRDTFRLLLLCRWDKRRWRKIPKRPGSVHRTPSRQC

SMILES | activity change, negative = inhibition [%] | Potency
N[C@]1(C(=O)O)CCc2cc(C(=O)O)ccc21 | -36.8 | –
COc1ccccc1NC(=O)Nc1nc(-c2cccnc2)nc2ccccc12 | -41.1 | –
CN1CCN(CCC=C2c3ccccc3Sc3ccc(S(=O)(=O)N(C)C)cc32)CC1 | -31.1 | –
NCCNS(=O)(=O)c1cccc2cnccc12 | -2.72 | –
N[C@@H]1CCN(O)C1=O | -26.1 | –
C[C@H](N=C(NC#N)Nc1ccncc1)C(C)(C)C | -32.6 | –
COc1ccc2c(c1)c(CC(=O)N1CCOCC1)c(C)n2C(=O)c1ccc(Cl)cc1 | -9.1 | –
O=C(O)[C@H]1CCCNC1 | 0.321 | –
CC(C)(C)NC[C@H](O)COc1cccc2[nH]c(=O)[nH]c12 | -12.4 | –
S=C(S)O[C@@H]1C[C@@H]2C[C@H]1[C@@H]1CCC[C@H]21 | -36.5 | –
COC(=O)C1=C(C)NC(C)=C([N+](=O)[O-])[C@H]1c1ccccc1C(F)(F)F | -41.4 | –
CC(C)NC[C@H](O)c1ccc(NS(C)(=O)=O)cc1 | -39 | –
CC(N)=NCCCC[C@H](N)C(=O)O | -18.7 | –
CNCC[C@H](Oc1ccccc1OC)c1ccccc1 | – | 11.2 µM (active)
Cc1cccc(C)c1NC(=O)C[N+](C)(C)C | -34.1 | –
NC(N)=NN=Cc1c(Cl)cccc1Cl | -5.06 | –
CC(=O)N[C@@H](C(=O)O)C(C)(C)SN=O | -12.2 | –
S=C(Nc1ccccc1)Nc1nccs1 | -54.8 | –
O=Nc1c(-c2c(O)[nH]c3ccccc23)[nH]c2ccccc12 | -39.9 | –
O=C(NCCNC[C@@H](O)COc1ccc(O)cc1)N1CCOCC1 | -27.3 | –

SMILES | activity change, negative = inhibition [%] | Potency
CO[C@]1(C2=NCCN2)COc2ccccc2O1 | -37.6 | –
C[C@@H]([C@H](O)c1ccc(O)cc1)N1CCC(Cc2ccccc2)CC1 | – | 7.94 µM (active)
C=CCN1CCc2cc(O)c(O)cc2[C@H](c2ccccc2)C1 | -26 | –
O=C(O)c1cc(=O)c2ccc(Cl)cc2[nH]1 | -12.8 | –
COc1cccc(OC)c1OCCNC[C@@H]1COc2ccccc2O1 | – | 17.8 µM (active)
N[C@H](C(=O)O)[C@@H]1C[C@@H]1C(=O)O | 5.59 | –
C[C@@H](/C=C\c1cccc(Oc2ccc(F)cc2)c1)N(O)C(N)=O | -20.8 | –
C1CCC(N=C(NC23CC4CC(CC(C4)C2)C3)N2CCOCC2)CC1 | – | 17.8 µM (active)
CC(N)=NCc1cccc(CN)c1 | -41.4 | –
Cc1cccc(/C=C\c2ccccc2)n1 | -38.9 | –
CC(C)=CCC/C(C)=C/CC/C(C)=C/CSc1ccccc1C(=O)O | -41.4 | –
Cn1cnc2c(NC3CCCC3)ncnc21 | -7.12 | –
C#C[C@]1(O)CC[C@H]2[C@H]3CCC4=Cc5oncc5C[C@]4(C)[C@@H]3CC[C@]21C | – | 7.94 µM (active)
Fc1cccc(/C=N\N=C/c2cccc(F)c2)c1 | -23.1 | –
CN(C)c1ccc(/C=C2/C(=O)Nc3ccccc32)cc1 | – | 14.1 µM (active)
C[C@@](N)(C(=O)O)c1ccc(C(=O)O)cc1 | -47 | –
O=C1N=C(O)CN1/N=C\c1ccc(-c2ccc([N+](=O)[O-])cc2)o1 | -29.4 | –
CN(C)CCCCSC(=N)N | -24 | –
CSc1ccc2c(c1)[C@H](N1CCN(C)CC1)Cc1ccccc1S2 | – | 5.62 µM (active)
C[C@]12CC3CC(N)(C1)C[C@@](C)(C3)C2 | 7.28 | –
